Test results from PubChem BioAssay (NCI).
This is part of a sample that, as a whole, favours compounds with a hit. Of some 79,000 tested, about 15% had one in any assay. Cut-off read from the data, not from the text of the source: active = growth inhibition above about 70%; inactive = the rest.

Legend:
[1] = NCI Yeast Anticancer Drug Screen. Data for the rad50 strain (AID 155);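 note: 0% = growth of vehicle-only cultures of the same strain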; conditions: S. cerevisiae rad50 strain growth inhibition; at 50.0 µM; active compounds read high
Summary of the method: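 Vehicle-treated cultures provide the reference for the growth inhibition reported for compound-exposed, repair-deficient yeast.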

[2] = NCI Yeast Anticancer Drug Screen. Data for the mec2-1 strain (AID 157); conditions: S. cerevisiae mec2-1 strain, at 50.0 µM, active compounds read high
Summary of the method: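 Compounds were applied to mec2-1 yeast cells. Their growth was then compared with that of vehicle-treated cultures to give growth inhibition.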

[3] = NCI Yeast Anticancer Drug Screen. Data for the sgs1 mgt1 strain (AID 161);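 note: 0% = growth of cultures given vehicle only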; conditions: S. cerevisiae sgs1 mgt1 strain, at 50.0 µM, active compounds read high
Summary of the method: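 Growth of a repair-deficient yeast mutant was monitored after compound treatment and expressed as inhibition relative to vehicle-treated cultures.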

[4] = NCI Yeast Anticancer Drug Screen. Data for the cln2 rad14 strain (AID 165);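 note: 0% = growth equal to vehicle treated cultures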; conditions: S. cerevisiae cln2 rad14 strain, at 50.0 µM, active compounds read high
Summary of the method: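 Strain: cln2 rad14 yeast, altered in cell cycle control and DNA damage repair. Read-out: growth inhibition vs vehicle.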

[5] = NCI Yeast Anticancer Drug Screen. Data for the bub3 strain (AID 167); conditions: S. cerevisiae bub3 mutant strain, at 50.0 µM, active compounds read high
Summary of the method: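 Mutant yeast screening strain plus compound; vehicle-treated cultures serve as the 0% inhibition reference.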

[6] = NCI Yeast Anticancer Drug Screen. Data for the mlh1 rad18 strain (AID 175); conditions: S. cerevisiae mlh1 rad18 strain growth inhibition; at 50.0 µM; active compounds read high
Summary of the method: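 A repair-deficient yeast strain is exposed to test compound, and growth is scored relative to vehicle-treated controls.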

Measured: growth inhibition

CC(C)N(C(=O)C12CC3CC(CC(C3)C1)C2)C(C)C
inactive: [1] 24.9% | [2] 0.45% | [3] 8.05% | [4] 13.2% | [5] 20.9% | [6] 6.15%

CS(=O)(=O)OCCN(CCOS(C)(=O)=O)c1ccc(N=Nc2ccccc2C(=O)O)cc1
inactive: [1] 27.9% | [2] 21.9% | [3] 21.6% | [4] 24.8% | [5] 19.1% | [6] 32.4%

Fc1c(F)c(F)c(-c2nnc(-c3c(F)c(F)c(F)c(F)c3F)o2)c(F)c1F
inactive: [1] -2.45% | [2] 2.75% | [3] -8.75% | [4] -56.8% | [5] 9.3% | [6] 4.25%

CC(NC(=O)CCl)c1ccccc1 (configuration not stated)
inactive: [1] 23.7% | [2] -12.2% | [3] -12.9% | [4] 14.4% | [5] 4.25% | [6] 36.4%

Cc1cc(Br)ccc1N=c1scc(-c2ccc(Cl)cc2)n1C
inactive: [1] -22.2% | [2] -27.6% | [3] 4.45% | [4] 0.1% | [5] 16.1% | [6] 15.1%

COc1cc(O)c(O)cc1C(C)(C)C
inactive: [1] 35.9% | [2] 24.6% | [3] 45.4% | [4] -11.7% | [5] 36.5% | [6] -1.25%

CC(C)(C)OC(=O)C1C(=O)CC(c2ccccc2)C1c1ccccc1 (configuration not stated)
inactive: [1] -3.05% | [2] -3% | [3] 1.25% | [4] -7.8% | [5] -5.7% | [6] -1.9%

Cc1cc2c(=O)cc(-c3ccncc3)oc2c(C(=O)O)c1C
inactive: [1] 20.7% | [2] 0.2% | [3] -10.3% | [4] 20.5% | [5] 26.9% | [6] -5.5%

COC(=O)c1nc(N)nc(C(=O)OC)c1C(=O)c1ccc(F)cc1
inactive: [1] 8.55% | [2] -1% | [3] -12.3% | [4] 5.35% | [5] 9.4% | [6] 20.6%

OC(c1cccc(Cl)c1)C(Cl)Cl (configuration not stated)
inactive: [1] -2.55% | [2] -9.45% | [3] -22% | [4] -4.15% | [5] -14.5% | [6] 1.95%

[N-]=[N+]=C(C(=O)N1CCCC1=O)S(=O)(=O)c1ccccc1
inactive: [1] -17.3% | [2] -12.4% | [3] -17.9% | [4] 5.45% | [5] -14.4% | [6] 2.45%

O=c1c2cccnc2[nH]c2ccc3[nH]ncc3c12
inactive: [1] -17.2% | [2] -25.9% | [3] -13.4% | [4] 26.4% | [5] -30.9% | [6] 15.6%

N/N=C(\c1nc2ccc([N+](=O)[O-])cc2[nH]c1=O)C(O)c1ccc(Cl)c(Cl)c1 (configuration not stated)
inactive: [1] 5.7% | [2] -6.65% | [3] -11.1% | [4] -12.7% | [5] 22.3% | [6] -6.6%

CC(=O)NC1CCC(Cc2ccccc2)CC1 (configuration not stated)
inactive: [1] 6.2% | [2] -7.65% | [3] -11.3% | [4] -93.3% | [5] -22.3% | [6] -3.9%

CC(=O)/C(C)=C\c1ccc(C(C)C)cc1
inactive: [1] 8.85% | [2] -12.7% | [3] -10.9% | [4] -7.2% | [5] 10.9% | [6] -1.55%

COc1ccc(-c2cc(-c3ccccc3)n(C3OC(COC(C)=O)C(OC(C)=O)C(OC(C)=O)C3OC(C)=O)c(=S)c2C#N)cc1 (configuration not stated)
inactive: [1] 5% | [2] -11.8% | [3] -8.6% | [4] -25.4% | [5] 26.5% | [6] -5.2%

Cc1ccc(N2C(=O)CNC2=O)cc1
inactive: [1] -10.3% | [2] -5% | [3] -7.8% | [4] -27.2% | [5] 1.2% | [6] -6.45%

Cn1c(=O)c2[nH]c(N(CCO)CCO)nc2n(C)c1=O
inactive: [1] 7.75% | [2] 9.95% | [3] 23.9% | [4] 21.9% | [5] -2.3% | [6] 15.1%

Cc1ncc([N+](=O)[O-])n1CCNC(=O)CCCCCn1ccnc1[N+](=O)[O-]
inactive: [1] 3.1% | [2] -4.05% | [3] -9.45% | [4] 19.7% | [5] -6.15% | [6] -35.2%

Clc1cccc2[nH]ccc12
inactive: [1] -6.1% | [2] -3.1% | [3] -23.9% | [4] -10.2% | [5] -11.3% | [6] -3.9%

CC(O)C1CCCCC1O (configuration not stated)
inactive: [1] 5.15% | [2] -28.3% | [3] -2.85% | [4] -8.65% | [5] -9.6% | [6] -11.3%

C[n+]1cccc(C(=O)O)c1-c1ccccc1
inactive: [1] 20.4% | [2] 5.9% | [3] 5.85% | [4] -39.5% | [5] 4.55% | [6] 10.3%

Cc1ccc(OC(=O)c2cc([N+](=O)[O-])cc([N+](=O)[O-])c2)cc1
inactive: [1] 4.4% | [2] -0.5% | [3] 13.3% | [4] -12.8% | [5] 2% | [6] -0.7%

O=S(=O)(Oc1ccc(Cl)cc1)c1ccc(Br)cc1
inactive: [1] 10.7% | [2] 32.7% | [3] 47.1% | [4] 8.8% | [5] 39.4% | [6] 25.3%

CC(=O)N1Cc2ncnc(N)c2C1
inactive: [1] -12.3% | [2] -8.9% | [3] -20.7% | [4] -10.6% | [5] -2.35% | [6] -10.4%

C#CCOCn1cc(C)c(=O)[nH]c1=O
inactive: [1] 0.4% | [2] -0.1% | [3] 16.5% | [4] 10.4% | [5] 0.05% | [6] 12.4%

CCC1CCCC1=O (configuration not stated)
inactive: [1] -8.75% | [2] -10.1% | [3] -9.9% | [4] 8.6% | [5] 10.4% | [6] -8.55%

CCOC(=O)c1ccncc1
inactive: [1] 23.6% | [2] -0.95% | [3] 21.7% | [4] -4.4% | [5] -1.5% | [6] 6.4%

CCOc1ccc(-c2oc(/C=N/NS(=O)(=O)c3ccc(C)cc3)c([N+](=O)[O-])c2-c2ccc(OCC)cc2)cc1
inactive: [1] 59.7% | [2] 37.5% | [3] 64% | [4] 62.2% | [5] 44.6% | [6] 58.5%

C=C(C)C(=O)OCC(O)C[N+](C)(C)C (configuration not stated)
inactive: [1] 0.35% | [2] -15.8% | [3] 2.9% | [4] 11.2% | [5] 5.1% | [6] 4.3%

CS(=O)(=O)Oc1ccc2cc(Br)ccc2c1
inactive: [1] 13.6% | [2] -5.35% | [3] -0.3% | [4] 4.25% | [5] 31.4% | [6] 9.75%

OC(CCl)(CCl)CCl
inactive: [1] 9.5% | [2] -11.9% | [3] -9.7% | [4] -16.5% | [5] -2.05% | [6] 18.8%

CC(C)(C)NC(=O)Nc1nccs1
inactive: [1] 7.8% | [2] -7.9% | [3] -6.2% | [4] -86.5% | [5] -3.9% | [6] 9.85%

CCCCCCCCCCCC(=O)CC(=O)c1c(O)cccc1O
inactive: [1] 1.35% | [2] -11.6% | [3] 6.45% | [4] 0.1% | [5] 20.7% | [6] -12.2%

CC(C)(SC(=N)N)B(O)O
inactive: [1] -3.2% | [2] -12.3% | [3] -6.55% | [4] 9.35% | [5] -8.35% | [6] -7.7%

O=[N+]([O-])C1CCC(N=Nc2c(O)ccc3ccccc23)CC1 (configuration not stated)
inactive: [1] -9.95% | [2] 3.6% | [3] 4.65% | [4] -27% | [5] -50.6% | [6] -0.6%

O=C(c1ccc(Cl)cc1)C(C(c1ccccc1[N+](=O)[O-])N1CCCCC1)N1CCCCC1 (configuration not stated)
inactive: [1] -15.1% | [2] -0.3% | [3] -10.4% | [4] -30.8% | [5] -23.6% | [6] 2.15%
